Source: PubChem BioAssay (NCATS)
Records with an inconclusive call do not appear. Active and inactive are the calls of the source. Calls come from the whole dose curve.

Columns and labels:
[1] = Primary qHTS for inhibitors of SARS-S pseudo-typed particle cell entry (AID 1479145); note: nearly all actives have a fitted effect of over 45% in size
[2] = Primary qHTS for Huh7 cytotoxicity: counterscreen for inhibitors of MERS-S pseudotyped particle cell entry (AID 1479147)
[3] = Primary qHTS for inhibitors of MERS-S pseudo-typed particle cell entry (AID 1479149); note: nearly all actives have a fitted effect of over 60% in size
[4] = Primary qHTS for Vero E6 cytotoxicity: counterscreen for inhibitors of SARS-S pseudo-typed particle cell entry (AID 1479150)

Measured: Potency

O=C1CC[C@H](C(=O)N2CCCCC2)N1
inactive: all assays above

CC(C)Cn1cnc2c(N)nc3ccccc3c21
inactive: all assays above

CN(C)C(=O)COC(=O)Cc1ccc(OC(=O)c2ccc(N=C(N)N)cc2)cc1
inactive: all assays above

CNNCc1ccc(C(=O)NC(C)C)cc1
inactive: all assays above

CC(C)Cc1ccc(C(C)C(=O)O)cc1 (stereo not given)
inactive: all assays above

CC(=O)Nc1c(I)c(NC(C)=O)c(I)c(C(=O)O)c1I
inactive: all assays above

CC(=O)NS(=O)(=O)c1ccc(N)cc1
inactive: all assays above

CO[C@@]1(NC(=O)Cc2cccs2)C(=O)N2C(C(=O)O)=C(COC(N)=O)CS[C@@H]21
inactive: all assays above

C[C@@H]1[C@H](O)[C@@H](C)/C=C/C=C\C=C\C=C\C=C\C=C\C=C\[C@H](O[C@@H]2O[C@H](C)[C@@H](O)[C@H](N)[C@@H]2O)C[C@@H]2O[C@](O)(C[C@@H](O)C[C@@H](O)[C@H](O)CC[C@@H](O)C[C@@H](O)CC(=O)O[C@H]1C)C[C@H](O)[C@H]2C(=O)O (stereo in doubt)
inactive: all assays above

CN/C(=C\[N+](=O)[O-])NCCSCc1csc(CN(C)C)n1
inactive: all assays above

C=CC(N)CCC(=O)O (stereo not given)
inactive: all assays above

Cc1c[nH]c2ccccc12
inactive: all assays above

Nc1ccc(S(=O)(=O)NC(=O)c2ccccc2)cc1
inactive: all assays above

CCCCCCCC(=O)OCC(COC(=O)CCCCCCC)OC(=O)CCCCCCC
inactive: all assays above

C[C@H](CS)C(=O)N1CCC[C@H]1C(=O)O
inactive: all assays above

CCOC(=O)Oc1ccc(CCNC(=O)[C@H](CCSC)NC(C)=O)cc1OC(=O)OCC
inactive: all assays above

NC(=O)NC1NC(=O)NC1=O (stereo not given)
inactive: all assays above

CC1(C)O[C@H]2CC(=O)OC[C@]23[C@H]2CC[C@@]4(C)[C@H](c5ccoc5)OC(=O)[C@H]5O[C@]54[C@]2(C)C(=O)C[C@@H]13
inactive: all assays above

Cn1c(=O)c2[nH]cnc2n(C)c1=O
inactive: all assays above

COC(=O)N/N=C/c1c[n+]([O-])c2ccccc2[n+]1[O-]
inactive: all assays above

CC(C)=CCC/C(C)=C/CO
inactive: all assays above

CNC(=O)c1c(I)c(NC(C)=O)c(I)c(C(=O)O)c1I
inactive: all assays above

CN(C)CCc1c[nH]c2ccc(Cn3cncn3)cc12
inactive: all assays above

N[C@@H](Cc1cc(I)c(Oc2ccc(O)c(I)c2)c(I)c1)C(=O)O
inactive: all assays above

Cc1ccccc1C(=O)N1CC/C(=N\OS(=O)(=O)O)c2ccc(Cl)cc21
inactive: all assays above

Cc1nnc(NS(=O)(=O)c2ccc(N)cc2)s1
inactive: all assays above

CCOC(=O)[C@H](CCc1ccccc1)N[C@@H](C)C(=O)N1CCC[C@H]1C(=O)O
inactive: all assays above

CC(C)=CCC1C(=O)N(c2ccccc2)N(c2ccccc2)C1=O
inactive: all assays above

Nc1ccc(S(=O)(=O)Nc2ccnn2-c2ccccc2)cc1
inactive: all assays above

C[N+]1(C)CCCC(OC(=O)C(O)(c2ccccc2)c2ccccc2)C1 (stereo not given)
inactive: all assays above

OC[C@@H](O)[C@@H](O[C@@H]1O[C@H](CO)[C@H](O)[C@H](O)[C@H]1O)[C@H](O)[C@@H](O)CO
inactive: all assays above

CC(=O)OC(C)C[N+](C)(C)C (stereo not given)
inactive: all assays above

COc1ccnc(CS(=O)c2nc3ccc(OC(F)F)cc3[nH]2)c1OC (stereo not given)
inactive: all assays above

C[C@]12C=CC(=O)C=C1CC[C@@H]1[C@@H]2C(=O)C[C@@]2(C)[C@H]1CC[C@]2(O)C(=O)CO
inactive: all assays above

O=C1[C@@H]2[C@H]3CC[C@H](C3)[C@@H]2C(=O)N1CCCCN1CCN(c2ncccn2)CC1
inactive: all assays above
